Data reported in article PMC8384837, “Expanding the binding specificity for RNA recognition by a PUF domain”.

Target: PUM1 PUF domain R1-RGN (Homo sapiens, UniProt Q14671 828-1176, S863R;R864G;Q867N)
Test: yeast three-hybrid, YBZ-1, SC-Leu-His + 0.5 mM 3-AT, 4 days
Details: tags: N-Gal4 AD-HA kept; label: inside an RPR1-promoter hybrid RNA with tandem MS2 sites; ssRNA
How it was run: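 Sequencing with Illumina followed PCR amplification of the repeat regions from transformants grown four days on SC-Leu (input) or SC-Leu-His + 0.5 mM 3-AT (selection). The transformants were strain YBZ-1 with a LexA–MS2 coat fusion and a HIS3 reporter, carrying Pumilio-1 PUF domain libraries and matching RNA elements. The interaction score is the log change in variant frequency from input to selection, computed in log2 with a pseudocount of 1 for absent variants.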

| Sequence | binding signal |
| --- | --- |
| GGCUAGAACUAGUGGAUCCCCCGGCGCCCGGCGGCUCGAGCCCGGGUAAGUGUAAAUCGUCUGCAUGCCGCCGGGCGCCAUGCCUGCAGGUCGACUCUAGAAAACAUG | 1.85 log2 enrichment (interaction score) |
| GGCUAGAACUAGUGGAUCCCCCGGCGCCCGGCGGCUCGAGCCCGGGUAAGUGUAAAUUGUCUGCAUGCCGCCGGGCGCCAUGCCUGCAGGUCGACUCUAGAAAACAUG | 2.37 log2 enrichment (interaction score) |
| GGCUAGAACUAGUGGAUCCCCCGGCGCCCGGCGGCUCGAGCCCGGGUAAGUGUAAAUGGUCUGCAUGCCGCCGGGCGCCAUGCCUGCAGGUCGACUCUAGAAAACAUG | 0.76 log2 enrichment (interaction score) |
